# In the supplement of paper PMC5662767:
# Structures can show the parent of a compound that is named as a salt.
# Test system: Drosophila S2 cl14 SmoIP sensor cells
# Test: normalized SmoIP GFP fluorescence (untreated unstimulated = 0%, untreated Hh-stimulated = 100%); higher = more Smo activation sensor fluorescence
# Conditions: compound concentration: 2 uM, 24 h
# [1] = stimulation: Hh conditioned medium (+Hh)
# [2] = stimulation: mock conditioned medium (-Hh)
# 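Also: flow cytometry read-out as median GFP intensity of gated cells, compounds added 30 min before Hh-conditioned or mock medium, mock-treated cells serving as unstimulated baseline.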
Structure (SMILES),normalized SmoIP GFP fluorescence [1] [%],normalized SmoIP GFP fluorescence [2] [%]
Cc1cc(Cn2cnc3c2CC(C(=O)O)N(C(=O)C(c2ccccc2)c2ccccc2)C3)ccc1N(C)C (centres undefined),109,-4.13
CCO[C@@H]1OC(=O)C[C@@H]1NC(=O)[C@@H]1CCCN1C(=O)[C@@H](NC(=O)c1ccc(N)c(Cl)c1)C(C)(C)C,135,-7.78
Cc1ccc(S(=O)(=O)OCC(=O)Nc2ccc(C(=O)O)c(O)c2)cc1,112,-9.58
COc1ccccc1N1CCN(CCN(C(=O)C2CCCCC2)c2ccccn2)CC1,125,7.01
O=C(NOCC(O)CO)c1cc(Br)c(F)c(F)c1Nc1ccc(I)cc1F (centres undefined),132,16.8
COc1ccc(-n2nc(C(N)=O)c3c2C(=O)N(c2ccc(N4CCCCC4=O)cc2)CC3)cc1,102,-1.56
CC(C)(O)CC(=O)NCCn1ccc2ncnc(Nc3ccc(Oc4cccc(C(F)(F)F)c4)c(Cl)c3)c21,116,3.66
O=C(Nc1ccccc1-c1cn2c(CN3CCNCC3)csc2n1)c1cnc2ccccc2n1,107,1.57
Cn1ncnc1[C@H]1c2n[nH]c(=O)c3cc(F)cc(c23)N[C@@H]1c1ccc(F)cc1,107,-2.82
O=C(NC[C@H]1CN(c2ccc(N3CCOCC3=O)cc2)C(=O)O1)c1ccc(Cl)s1 [Rivaroxaban],103,-1.34
Cc1nc(Nc2ncc(C(=O)Nc3c(C)cccc3Cl)s2)cc(N2CCN(CCO)CC2)n1 [Dasatinib],126,-3.93
CN1CCN(C2=Nc3cc(Cl)ccc3Nc3ccccc32)CC1 [Clozapine(Clozaril)],119,0.154
Cc1cc2c(F)c(Oc3ncnn4cc(OC[C@@H](C)O)c(C)c34)ccc2[nH]1 [Brivanib],97.5,0.489
CN1CCC(CNc2ccc3ncc(-c4cccc(OC(F)(F)F)c4)n3n2)CC1,122,5.38
NCCCCCNCC12CC3CC(CC(C3)C1)C2 [iem-1754-dihydrobromide],102,-2.31
CN1CCN(c2ccc3nc(-c4c(N)c5c(F)cccc5[nH]c4=O)[nH]c3c2)CC1,63.2,69.1
CC(C)(F)C[C@H](N[C@@H](c1ccc(-c2ccc(S(C)(=O)=O)cc2)cc1)C(F)(F)F)C(=O)NC1(C#N)CC1 [Odanacatib-(MK0822)],110,-4.25
COc1ccc(-c2nc3ccc(C4=NNC(=O)CC4C)cc3[nH]2)cc1 (centres undefined) [Pimobendan(Vetmedin)],104,4.8
Nc1nc(=O)n([C@@H]2CS[C@H](CO)O2)cc1F [Emtricitabine],111,-14.7
CC(C)NCC(O)COc1cccc2ccccc12 (centres undefined) [propranolol-hcl],111,-1.63
Nc1ncnc2c1c(-c1cnc3[nH]ccc3c1)nn2C1CCCC1,50.6,-17.9
O=C(CCCCCCC(=O)Nc1ccccc1)NO [Vorinostat-(SAHA)],89.9,37.6
CCS(=O)(=O)Nc1ccc2c(c1)/C(=C(/Nc1ccc(CN3CCCCC3)cc1)c1ccccc1)C(=O)N2 [Hesperadin],94.8,12.7
Cc1cc2c(F)c(Oc3ncnn4cc(OC[C@@H](C)OC(=O)[C@H](C)N)c(C)c34)ccc2[nH]1 [Brivanib-alaninate],117,9
c1ccc2c(CC3=NCCN3)cccc2c1 [Naphazoline-hydrochloride-Naphcon],118,-11.6
CN1CC2c3ccccc3Oc3ccc(Cl)cc3C2C1 (centres undefined) [Asenapine],115,4.58

Structure (SMILES),normalized SmoIP GFP fluorescence [1] [%],normalized SmoIP GFP fluorescence [2] [%]
CCCCc1nc(Cl)c(CO)n1Cc1ccc(-c2ccccc2-c2nnn[nH]2)cc1 [losartan-potassium],90.8,-1.56
COC(=O)N1CCN(Cc2cccc(NC(=O)Nc3ccc(C)nc3)c2F)CC1,125,-11.4
Cn1c(Nc2ccc(C(F)(F)F)cc2)nc2cc(Oc3ccnc(-c4ncc(C(F)(F)F)[nH]4)c3)ccc21,183,2.32
CC1(COc2ccc3c(c2)ncn3-c2ccc3cccc(N4CCC(N)CC4)c3n2)COC1,260,77.9
O=C(CCCCCN1C(=O)c2cccc3cccc(c23)C1=O)NO [scriptaid],163,10.9
CNC(=O)c1ccccc1Nc1nc(Nc2ccc(N3CCOCC3)cc2OC)ncc1Cl,163,22.3
O=C(/C=C\n1cnc(-c2cc(C(F)(F)F)cc(C(F)(F)F)c2)n1)NNc1cnccn1,109,1.33
Cc1ccc(C(=O)Nc2ccc(CN3CCN(C)CC3)c(C(F)(F)F)c2)cc1C#Cc1cnc2[nH]ncc2c1,104,3.88
CN1CCc2nc(C(=O)N[C@@H]3C[C@@H](C(=O)N(C)C)CC[C@@H]3NC(=O)C(=O)Nc3ccc(Cl)cn3)sc2C1 [edoxaban],106,-1.34
C[C@H]1COC2=C1C(=O)C(=O)c1c2ccc2c1CCCC2(C)C [Cryptotanshinone],115,-9.22
CCOC(=O)[C@H](CCc1ccccc1)N[C@@H](C)C(=O)N1Cc2ccccc2C[C@H]1C(=O)O [quinapril-hydrochloride-accupril],125,2.95
COc1cc(F)c(C(C)C)cc1-c1ccc(C(F)(F)F)cc1CN1C(=O)O[C@H](c2cc(C(F)(F)F)cc(C(F)(F)F)c2)[C@@H]1C [anacetrapib-mk-0859],146,-8.59
COc1cc2ncnc(Nc3ccc(F)c(Cl)c3)c2cc1NC(=O)/C=C/CN1CCCCC1,163,12.5
NC(=O)c1cccc(-c2cccc(OC(=O)NC3CCCCC3)c2)c1,134,-7.15
O=C(NCCS(=O)(=O)c1ccc(C(F)(F)F)cn1)c1ccc(Cl)cc1,120,-14.9
Cn1nnc2c(C(N)=O)ncn2c1=O [Methazolastone],110,3.18
NC(=O)c1noc([C@H](CCCC2CCCCC2)CC(=O)NO)n1,126,-6.97
CNCCC(Oc1ccc(C(F)(F)F)cc1)c1ccccc1 (centres undefined) [Fluoxetine-hydrochloride],111,1.89
Cc1ccc(NC(=O)c2cccc(N(C)C)c2)cc1NC(=O)c1ccc(O)cc1,120,-14.7
CN[C@H]1CC[C@@H](c2ccc(Cl)c(Cl)c2)c2ccccc21 [sertraline-hcl],108,2.46
CCCCNC(=O)NS(=O)(=O)c1ccc(C)cc1 [tolbutamide],108,-16.8
CCn1c(-c2nonc2N)nc2c(C#CC(C)(C)O)ncc(OC[C@H]3CCCNC3)c21,98.8,-8.56
N[C@H]1C[C@@H]1c1ccc(-c2cccc(O)c2)cc1,102,-4.81
O=C1CCC(N2C(=O)c3ccccc3C2=O)C(=O)N1 (centres undefined) [Thalidomide],101,4.26
CC(C)C[C@H](NC(=O)[C@H](Cc1ccccc1)NC(=O)c1cnccn1)B(O)O [Bortezomib],70.3,52.4
Cc1cc(Nc2nc(N[C@@H](C)c3ccc(F)cc3)c(C#N)cc2F)n[nH]1,109,-9.04
